Results on 15 molecules are retold here after PubChem BioAssay AID624267 (The Scripps Research Institute Molecular Screening Center, 2012).

The structures appear in SMILES notation. Among all 360,000 compounds or so, about 1,400 (0.39%) were called active. No stated cut-off is given here; in the data, active means inhibition above about 21%; inactive means the rest. This excerpt belongs to a sample that is enriched for actives.

The target of this assay is Receptor-interacting serine/threonine-protein kinase 2 (Homo sapiens) (UniProt O43353). Kind of assay: NOD2-RIPK2 binding disruptors in cells, primary screen, fluorescence, CHO cells, BLA complementation (AID 624267).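 Further: 0% = vehicle only and 100% = reference blocker.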 The note with it: CHO BLA complementation NOD2-RIPK2, CCF4 ratio; at 4.98 µM; active compounds read high.
Receptor-interacting serine/threonine-protein kinase 2 (Homo sapiens), sequence (O43353 whole entry, looked up): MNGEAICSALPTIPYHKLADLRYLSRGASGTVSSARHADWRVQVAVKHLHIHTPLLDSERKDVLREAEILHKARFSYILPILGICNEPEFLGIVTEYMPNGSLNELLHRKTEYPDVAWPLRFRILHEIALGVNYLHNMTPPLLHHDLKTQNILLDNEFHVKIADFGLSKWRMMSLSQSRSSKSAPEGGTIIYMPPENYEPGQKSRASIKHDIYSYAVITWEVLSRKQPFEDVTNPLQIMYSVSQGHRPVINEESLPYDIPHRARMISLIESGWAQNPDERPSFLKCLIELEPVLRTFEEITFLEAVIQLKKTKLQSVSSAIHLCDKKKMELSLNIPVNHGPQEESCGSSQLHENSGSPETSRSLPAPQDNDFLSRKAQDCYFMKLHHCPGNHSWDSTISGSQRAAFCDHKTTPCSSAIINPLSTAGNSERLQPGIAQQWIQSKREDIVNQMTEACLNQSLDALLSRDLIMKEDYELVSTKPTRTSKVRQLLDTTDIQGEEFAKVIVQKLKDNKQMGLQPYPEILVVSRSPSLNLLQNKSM
Consider `CC[C@H]1CC2CN3CCc4c([nH]c5ccccc45)C(C(=O)OC)(C2)C13` (stereo not given in full), for which the inhibition – broadly, the relative decrease from the control value, in per cent – is -13.6% (inactive).

Regarding `Cc1ccc2c(c1)C1CN(C)CCC1N2C(=O)Cn1nnc(-c2ccccc2F)n1` (stereo not given), the inhibition is -3.9% (inactive). As for `CCOC(=O)c1cccc(C2=C(CNC(=O)c3ccncc3)[C@H]3CC[C@@H](C2)N3Cc2ccccc2)c1`, the inhibition is -12.2% (inactive). Regarding `CCOC(=O)[C@]12Cc3ccccc3[C@H]1N(C1CCCCC1)C(=O)c1cc(OC)ccc12`, the inhibition is 43.5% (active).

As to `CNCC(O)c1cc(F)c(OCc2ccccc2)c(OCc2ccccc2)c1F` (stereo not given), the inhibition was -9.31% (inactive). In the case of `CC(=NCc1ccc2c(c1)OCO2)c1c(O)[nH]c(=O)[nH]c1=O`, the inhibition is 4.27% (inactive). The figure for `CC(=O)OC1C2(CC3N4C(=O)C5(CO)SSC4(CC31O)C(=O)N5C)OC(C)C(C)(C)C2=O` (stereo not given) is 63.9% (active); for `CC(C(=O)Nc1ccc(Cl)cc1Cl)N1CC=C(c2ccccc2)CC1` (stereo not given) it is -16.5% (inactive). Turning to `CCOC(=O)[C@]12Cc3cc(OC)ccc3[C@H]1N(C(C)C)C(=O)c1ccccc12`, the inhibition is -1.01% (inactive). `c1ccc(CCNC2CCCCCC2)cc1`: the inhibition was -21.6% (inactive). As for `COc1cc(OC)cc(C2(C#N)CCN(C)CC2)c1`, the inhibition is -12.2% (inactive). As to `COc1ccccc1NC(=O)N1C[C@@H]2C[C@@H](C1)c1cccc(=O)n1C2`, the inhibition was -9.61% (inactive). The figure for `CN(C)CC1Oc2ccccc2OC1(O)c1ccccc1` (stereo not given) is 54.1% (active); for `CCN1CCN(Cc2cc(OC)c3c(c2)OCO3)CC1` it is -5.64% (inactive); for `COC(=O)C1=C(c2ccc(Cl)c(C(F)(F)F)c2)C[C@@H]2CC[C@H]1N2C(=O)NC1CC1` it is -1.54% (inactive).
